The nature of assay [1]: CCTE_Shafer_MEA_dev_burst_rate: CCTE's Neural Network Formation Assay for Burst Rate, Shafer Lab (AID 2284042).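 As to AC50: potency for loss of burst rate below DMSO control.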 Summed up:
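Cells plated, treated day 0; recorded DIV 5, 7, 9, 12; fed and re-treated DIV 5, 9. Endpoint: bursts per recording time, active-electrode well mean, trapezoidal AUC, fitted in decreasing direction against DMSO baseline.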

The nature of assay [2]: CCTE_Shafer_MEA_dev_per_burst_interspike_interval: CCTE's Neural Network Formation Assay for Burst Interspike Interval, Shafer Lab (AID 2284044).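 As to AC50: potency for a decrease of within-burst interspike interval below DMSO level.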 Summed up:
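Readout is the average time between spikes inside single-electrode bursts, taken as a well mean across bursting electrodes. Cortical neurons from rat developed networks on MEA plates under continuous 12-day exposure; recordings on days 5, 7, 9 and 12 were integrated by trapezoidal AUC.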

A short description of assay [3]: CCTE_Shafer_MEA_dev_burst_duration_mean: CCTE's Neural Network Formation Assay for Mean Burst Duration, Shafer Lab (AID 2284045).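 As to AC50: curve fitted for loss meaning shorter burst duration than DMSO.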 The method in brief: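 Primary rat cortical neurons on PEI-coated 16-electrode MEA wells, exposed from plating through day 12 with compound renewed at DIV 5 and 9; spontaneous activity recorded days 5, 7, 9, 12. Well-mean burst duration collapsed as trapezoidal AUC, fitted for loss versus DMSO.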

Assay [4] can be described thus: CCTE_Shafer_MEA_dev_inter_network_spike_interval_mean: CCTE's Neural Network Formation Assay for Mean Inter-network Spike Interval, Shafer Lab (AID 2284047).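 As to AC50: potency for a decrease in mean inter-network spike interval below DMSO.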 Summed up: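 Rat cortical cultures, 1.5 x 10^5 cells/well on 48-well MEA plates; continuous exposure days 0–12, medium and compound refreshed DIV 5, 9. Mean time between consecutive network-spike peaks; AUC across DIV 5/7/9/12; DMSO baseline, negative fitting direction.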

The nature of assay [5]: CCTE_Shafer_MEA_dev_network_spike_number: CCTE's Neural Network Formation Assay for Number of Network Spikes, Shafer Lab (AID 2284048).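 As to AC50: fit as a loss of signal meaning fewer network spikes than DMSO.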 Summed up: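 Primary rat cortical neurons were seeded at 1.5 x 10^5 cells/well on PEI-coated 16-electrode MEA wells with laminin, exposed from plating day 0, compound renewed at DIV 5 and 9. Network spikes were recorded on days 5, 7, 9, 12 and summarized as trapezoidal AUC versus DMSO.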

Assay [6] in a line: CCTE_Shafer_MEA_dev_network_spike_peak: CCTE's Neural Network Formation Assay for Mean Number of Electrodes in Network Spike, Shafer Lab (AID 2284049).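 As to AC50: fitted for loss of signal meaning fewer electrodes in network spikes than DMSO.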 Summed up:
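Continuous 12-day exposure of rat cortical cultures, starting at plating, on MEA plates. Endpoint: electrodes participating in network-spike peaks, AUC across DIV 5–12, DMSO as negative control.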

Assay [7] in a line: CCTE_Shafer_MEA_dev_network_spike_duration_std: CCTE's Neural Network Formation Assay for Standard Deviation of Network Spike Duration, Shafer Lab (AID 2284052).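 Also: area under curve of spike duration SD across recording days 5 to 12; hits are decreases in network spike duration SD versus DMSO vehicle.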 The method in brief:
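Read-out is the trapezoidal area-under-the-curve across recordings made on days 5, 7, 9 and 12, fitted in the negative direction against DMSO baseline. Neurons were primary rat cortical cells treated from day 0, with treatment renewed at each feed.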

The nature of assay [8]: CCTE_Shafer_MEA_dev_per_network_spike_spike_number_mean: CCTE's Neural Network Formation Assay for Mean Number of Spikes in a Network Spike, Shafer Lab (AID 2284053).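 As to AC50: fitted as decrease in spikes per network spike relative to DMSO.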 Summed up:
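Continuous twelve-day exposure of developing rat cortical networks grown over 16 microelectrodes per well; spontaneous firing is captured at four time points, and the per-network-spike spike number is integrated over development by trapezoidal AUC.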

The next assay has as its system DIO2 (gene 1734). In words: CCTE_GLTED_hDIO2: CCTE's human Deiodinase 2 (DIO2) Inhibition Assay, Great Lakes Toxicology and Ecology Division (GLTED) Lab (AID 2284050; active = hit-call score of the fitted dose curve at least 0.9, where 1 is the maximum). Summed up:
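In this cell-free test, chemicals are exposed to human deiodinase type 2 for 3 hours. Released iodide is determined spectrophotometrically via the Sandell-Kolthoff method, and signal loss relative to DMSO is fitted.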

Assay [9] can be described thus: CCTE_Shafer_MEA_dev_interburst_interval_mean: CCTE's Neural Network Formation Assay for Mean Interburst Interval, Shafer Lab (AID 2284046).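 Also: well-mean interburst interval of bursting electrodes as AUC over four recording days; curve fitted for decrease in interburst interval relative to DMSO.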 The method in brief:
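Developing rat cortical networks on 48-well MEAs receive compound from the day of plating. Burst intervals from each active electrode are averaged per well, and AUC over the recording days is fitted in the negative direction against DMSO.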

We go through 19 molecules from PubChem BioAssay (EPA / NIEHS).

“And” between values parts separate entries of the source, which are not always exact repeats. Equal entries are not always repeated. Where a structure was tested more than once in an assay, its records may differ in their call. The source made the active and inactive calls. The calls were made as follows, unless noted: active = hit-call score of the fitted dose curve at least 0.9, where 1 is the maximum; inactive = score below 0.9.

`ClC1C(Cl)C(Cl)C(Cl)C(Cl)C1Cl` (centres undefined): the molecule was called inactive in assay [1], in assay [2], in assay [3], in [4], in [5] and in assay [6]. Besides, the call in [7] and in assay [8] was inactive.

With `N#Cc1c(Cl)c(Cl)c(Cl)c(C#N)c1Cl`, the AC50 in the assay on DIO2 (gene 1734) was 5.63 µM (active).

`COP(=S)(OC)Oc1ccc([N+](=O)[O-])cc1`: the call in assay [1], in assay [2], in assay [3], in [9], in [4] and in assay [5] was inactive. Besides, in assay [7], the molecule was classed as inactive. Also, the AC50 is 23.4 µM (active) in assay [6] and 24.6 µM (active) in [8].

Take `CC1(c2ccc(Oc3ccccc3)cc2)OC(=O)N(Nc2ccccc2)C1=O` (centres undefined): the AC50 in assay [1] is 7.84 µM (active); in [2], 7.68 µM (active); in assay [9], 4.55 µM (active); in assay [4] it was 3.1 µM (active); in [5], 3.39 µM (active); in assay [6] it was 5.73 µM (active). In addition, the AC50 is 3.66 µM (active) in [7] and 4.26 µM (active) in assay [8]. In addition, the molecule was classed as inactive in [3].

For `O=C(O)COc1ccc(Cl)cc1Cl`, the call in assay [1], in [2], in assay [3], in assay [9], in assay [4] and in [5] was inactive. Also, the result in [7] and in [8] was inactive. For the same molecule, the AC50 in assay [6] is 50 µM (active).

Turning to `O=C(O)C(F)(F)C(F)(F)C(F)(F)C(F)(F)C(F)(F)C(F)(F)C(F)(F)F`, the molecule was classed as inactive in [1], in [2], in [3], in assay [9], in assay [4] and in [5]. In addition, the molecule was classed as inactive in assay [6], in assay [7] and in [8]. The AC50 in assay [6] was 13.9 µM (active).

For `COP(=O)(OC)OC=C(Cl)Cl`, the AC50 is 1.16 µM (active) in assay [1]; 10.1 µM (active) in [2]; 2.02 µM (active) in [9]; 0.983 µM (active) in assay [5]; 2.87 µM (active) in assay [6]; 0.852 µM (active) in [7]. For the same molecule, the AC50 in [8] was 1.94 µM (active). Also, the call in assay [1], in assay [2], in [3], in [9], in [4] and in [5] was inactive. The molecule was classed as inactive in [6], in assay [7] and in [8].

For the molecule `CCC(C)(C)C(=O)OC1=C(c2ccc(Cl)cc2Cl)C(=O)OC12CCCCC2`, the result in [1], in assay [2], in [3], in assay [9], in assay [4] and in [5] was inactive. For the same molecule, the call in assay [6], in assay [7] and in assay [8] was inactive.

`CC(C)N(C(=O)COc1nnc(C(F)(F)F)s1)c1ccc(F)cc1`: the molecule was called inactive in [1], in assay [2], in [3], in assay [9], in assay [4] and in [5]. Also, the molecule was classed as inactive in assay [6], in assay [7] and in assay [8]. Also, the AC50 in assay [6] was 23.3 µM (active); in assay [8], 15 µM (active).

As for `CCC(C)(NC(=O)c1cc(Cl)c(C)c(Cl)c1)C(=O)CCl` (centres undefined), the AC50 in the assay on DIO2 (gene 1734) is 13.2 µM (active).

Regarding `O=[N+]([O-])/N=C1\NCCN1Cc1ccc(Cl)nc1`, the outcome in assay [1], in assay [2], in assay [3], in assay [9], in [4] and in [5] was inactive. Also, the result in assay [6] and in assay [7] was inactive. In addition, the AC50 in assay [8] is 15 µM (active).

`CC1(C)C(C=C(Cl)Cl)C1C(=O)OC(C#N)c1ccc(F)c(Oc2ccccc2)c1` (centres undefined): the AC50 was 1.07 µM (active) and 259 nM (active) in assay [1]; 10 µM (active) in assay [2]; 2.04 µM (active) and 8.68 µM (active) and 7.93 µM (active) in [3]; 49.9 µM (active) and 21 µM (active) in assay [9]; 235 nM (active) and 10.6 µM (active) and 6.32 µM (active) in assay [5]; 10 µM (active) and 11.1 µM (active) and 15 µM (active) in assay [6]. Moreover, the AC50 was 3.51 µM (active) and 3.76 µM (active) in [7]; 3.15 µM (active) and 12.1 µM (active) and 11.9 µM (active) in [8]. In addition, the result in assay [1], in assay [2], in assay [9], in assay [4] and in [7] was inactive.

For `O=S1OCC2C(CO1)C1(Cl)C(Cl)=C(Cl)C2(Cl)C1(Cl)Cl` (centres undefined), the AC50 is 8.87 µM (active) in assay [1], 5.95 µM (active) in assay [5], 8.02 µM (active) in assay [6] and 8.24 µM (active) in [8]. Moreover, the molecule was classed as inactive in assay [2], in assay [3], in assay [9], in assay [4] and in assay [7].

Take `CC[C@H](C)[C@H]1O[C@]2(C=C[C@@H]1C)C[C@@H]1C[C@@H](C/C=C(\C)[C@@H](O[C@H]3C[C@H](OC)[C@@H](O[C@H]4C[C@H](OC)[C@@H](O)[C@H](C)O4)[C@H](C)O3)[C@@H](C)/C=C/C=C3\CO[C@@H]4[C@H](O)C(C)=C[C@@H](C(=O)O1)[C@]34O)O2` (tested in a mixture with another compound): the AC50 in assay [1] was 1.57 nM (active) and 0.778 nM (active); in [2] it was 1.37 nM (active) and 2.71 nM (active); in assay [3] it was 1.34 nM (active) and 0.41 nM (active); in assay [9], 12.2 nM (active) and 2.7 nM (active); in assay [5], 27.5 nM (active) and 2.25 nM (active); in assay [6] it was 16.4 nM (active) and 2.37 nM (active). In addition, the concentration at half-maximal activity (AC50) in [7] is 2.28 nM (active) and 0.912 nM (active); in assay [8], 6.69 nM (active) and 2.06 nM (active). The molecule was called inactive in assay [4].

For the molecule `O=S(=O)(O)C(F)(F)C(F)(F)C(F)(F)C(F)(F)C(F)(F)C(F)(F)C(F)(F)C(F)(F)F`, the AC50 in assay [1] is 3.81 µM (active); in assay [6] it was 50 µM (active); with DIO2 (gene 1734), 95 µM (active) [middle of 4 runs]; in assay [8], 50 µM (active). The molecule was classed as inactive in assay [1], in [2], in [3], in assay [9], in assay [4] and in assay [5]. Besides, the result in assay [6], in assay [7] and in assay [8] was inactive.

Turning to `Oc1cc(Cl)ccc1Oc1ccc(Cl)cc1Cl`, the AC50 in [1] is 8.47 µM (active); in assay [2], 16 µM (active); in [9], 15.6 µM (active); in assay [6] it was 9.85 µM (active); in the assay with DIO2 (gene 1734), 84 µM (active); in assay [7], 7.04 µM (active). Also, the AC50 in assay [8] is 9.32 µM (active). The result in [3], in [4] and in assay [5] was inactive.

Take `CCOCN(C(=O)CCl)c1c(C)cccc1CC`: in the assay on DIO2 (gene 1734), the half-maximal activity concentration (AC50) was 58.9 µM (active).

As to `CNC(=O)CSP(=S)(OC)OC`, the AC50 in assay [1] was 78.2 µM (active); in [6], 50 µM (active) and 15 µM (active); in [8], 50 µM (active). Moreover, the molecule was classed as inactive in assay [1], in [2], in assay [3], in assay [9], in [4] and in assay [5]. The outcome in [7] and in [8] was inactive.

Consider `Oc1ccc(Cl)cc1Cc1ccccc1`, for which, in the assay on DIO2 (gene 1734), the AC50 was 132 µM (active).
